We go through seven targets from the supplement of paper PMC10849652.

About 7,900 targets were measured; listed, in parts, are those with a hit and a random draw of the rest. About 0.6% of all pairs of compound and target were hits. Values without a mark were called inactive.

Common to all, as to experiment: log2 fold change, soluble protein after heating vs DMSO (PISA); higher = thermal stabilisation; K562 cells, 10 uM, 30 min; active = over 0.2 and 3.5 SD of the protein, either way, in both replicates (recomputed)
Compound in experiment [1]: C#Cc1cccc(Nc2ncnc3cc(OCCOC)c(OCCOC)cc23)c1 [erlotinib]
The essentials: (§1)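 K562 cells at 2×10^6 cells/mL were given 10 μM compound for 30 min. Aliquots then went through 3 min of heating across 48°C-58°C, were pooled, and were extracted in PBS with 0.5% NP-40 at 4°C, and the supernatant after 21,000xg for 90 min was quantified by TMTpro 16plex LC-MS/MS with channel sums equalised. Thermal stability relative to control samples, from duplicates, is given as log2 fold change.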

Compound in experiment [2]: C/C(=N\NC(=O)C1=CC(=CC=C1)S(=O)(=O)N2CCOCC2)/C3=C(C=CC(=C3)Cl)O
The essentials: as §1

Compound in experiment [3]: C1=CC(=C(C=C1Cl)C2=NC3=NC=CN=C3C(=N2)NC4=CC=NC=C4)F
The essentials: as §1

Compound in experiment [4]: C1=CC(=CC=C1C2=NC3=C(N2)C=C(C=C3)C(=O)N)OC4=CC=C(C=C4)Cl
The essentials: as §1

Compound in experiment [5]: C1=CC2=C(C=CC(=C2)/C=C\3/C(=O)NC(=NCC4=CC=CS4)S3)N=C1
The essentials: as §1

Compound in experiment [6]: C1=CC2=NC=CN=C2C=C1/C=C/3\C(=O)NC(=O)S3
The essentials: as §1

Compound in experiment [7]: C1=CC=C(C=C1)C2=NC(=C(N2)C3=CC=NC=C3)C4=CC(=C(C=C4)Cl)O
The essentials: as §1

Compound in experiment [8]: C1=CC=C2C(=C1)C3=NNC4=CC=CC(=C43)C2=O
The essentials:
as §1

Compound in experiment [9]: C1CCN(C1)C(=O)NC2=CC=CC(=C2)NC3=NC=C(C(=N3)NCCC4=CN=CN4)Br
The essentials:
as §1

Compound in experiment [10]: C1CN(CCC1(CC2=CC=C(C=C2)Cl)N)C3=NC=NC4=C3C=CN4
The essentials: as §1

Compound in experiment [11]: C1COCCN1CCN2C3=CC=CC=C3N=C2NC(=O)C4=CC(=CC=C4)[N+](=O)[O-] [IRAK-1-4 Inhibitor I]
The essentials: as §1

Compound in experiment [12]: CC(=O)c1cnc2ccc(-c3cc(Cl)c(O)c(Cl)c3)nc2c1N[C@H]1CC[C@H](CN(C)C)CC1
The essentials:
as §1

Compound in experiment [13]: CC(C)(C)Cn1c(N)nc2ccc(-c3[nH]c(C(C)(C)C)nc3-c3ccc(F)cc3)nc21 [ralimetinib]
The essentials:
as §1

Compound in experiment [14]: CC(C)(O)CC(=O)NCCn1ccc2ncnc(Nc3ccc(Oc4cccc(C(F)(F)F)c4)c(Cl)c3)c21
The essentials: as §1

Compound in experiment [15]: CC(C)C1=C2N=C(C=C(N2N=C1)NCC3=CC=CC=C3)NCCCCCCN
The essentials: as §1

Compound in experiment [16]: CC(C)C[C@@H](C=O)NC(=O)[C@H](CC(C)C)NC(=O)[C@H](CC(C)C)NC(=O)OCc1ccccc1
The essentials: as §1

Compound in experiment [17]: CC(C)N(C[C@H]1O[C@@H](n2cnc3c(N)ncnc32)[C@H](O)[C@@H]1O)[C@H]1C[C@@H](CCc2nc3cc(C(C)(C)C)ccc3[nH]2)C1 [pinometostat]
The essentials:
as §1

Compound in experiment [18]: CC1=C(C(CC(=O)N1)C2=CC=C(C=C2)C(F)(F)F)C(=O)NC3=C(C=C4C(=C3)C=NN4)F
The essentials: as §1

Compound in experiment [19]: CC1=C(C2=C(C=C1)C(=O)C3=CC=CC=C3N2CCCN)C
The essentials:
as §1

Compound in experiment [20]: C=CC(=O)N1CCC[C@@H](n2nc(-c3ccc(Oc4ccccc4)cc3)c3c(N)ncnc32)C1 [ibrutinib]
The essentials: as §1

Chain of UniProt Q8IWX8 (Q8IWX8 whole entry, looked up): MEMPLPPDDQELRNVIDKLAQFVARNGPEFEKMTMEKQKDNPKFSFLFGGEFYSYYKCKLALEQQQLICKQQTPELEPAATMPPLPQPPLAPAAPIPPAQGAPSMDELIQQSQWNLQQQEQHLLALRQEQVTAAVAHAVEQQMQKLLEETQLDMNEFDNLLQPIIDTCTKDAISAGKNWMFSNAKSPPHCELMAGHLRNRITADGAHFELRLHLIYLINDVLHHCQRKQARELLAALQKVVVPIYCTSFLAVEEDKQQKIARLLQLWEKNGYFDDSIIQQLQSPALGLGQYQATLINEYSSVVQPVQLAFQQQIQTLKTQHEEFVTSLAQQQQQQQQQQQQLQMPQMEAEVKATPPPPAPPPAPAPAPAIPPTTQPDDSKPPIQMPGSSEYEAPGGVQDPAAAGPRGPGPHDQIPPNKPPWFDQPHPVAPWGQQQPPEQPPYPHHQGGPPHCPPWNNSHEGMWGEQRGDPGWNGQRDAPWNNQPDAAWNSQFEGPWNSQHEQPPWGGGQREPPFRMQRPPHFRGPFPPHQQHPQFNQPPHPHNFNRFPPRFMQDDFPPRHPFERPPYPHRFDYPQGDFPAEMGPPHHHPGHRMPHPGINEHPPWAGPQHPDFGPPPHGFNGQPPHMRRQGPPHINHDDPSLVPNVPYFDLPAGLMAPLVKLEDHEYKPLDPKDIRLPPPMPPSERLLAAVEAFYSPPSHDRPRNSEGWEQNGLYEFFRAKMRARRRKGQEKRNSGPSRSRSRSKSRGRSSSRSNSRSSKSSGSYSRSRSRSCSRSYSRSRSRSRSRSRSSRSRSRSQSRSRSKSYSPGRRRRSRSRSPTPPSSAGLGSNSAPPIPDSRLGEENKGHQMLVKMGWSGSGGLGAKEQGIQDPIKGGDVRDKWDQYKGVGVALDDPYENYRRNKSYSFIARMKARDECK
Chain of UniProt Q5VT25 (Q5VT25 whole entry, looked up): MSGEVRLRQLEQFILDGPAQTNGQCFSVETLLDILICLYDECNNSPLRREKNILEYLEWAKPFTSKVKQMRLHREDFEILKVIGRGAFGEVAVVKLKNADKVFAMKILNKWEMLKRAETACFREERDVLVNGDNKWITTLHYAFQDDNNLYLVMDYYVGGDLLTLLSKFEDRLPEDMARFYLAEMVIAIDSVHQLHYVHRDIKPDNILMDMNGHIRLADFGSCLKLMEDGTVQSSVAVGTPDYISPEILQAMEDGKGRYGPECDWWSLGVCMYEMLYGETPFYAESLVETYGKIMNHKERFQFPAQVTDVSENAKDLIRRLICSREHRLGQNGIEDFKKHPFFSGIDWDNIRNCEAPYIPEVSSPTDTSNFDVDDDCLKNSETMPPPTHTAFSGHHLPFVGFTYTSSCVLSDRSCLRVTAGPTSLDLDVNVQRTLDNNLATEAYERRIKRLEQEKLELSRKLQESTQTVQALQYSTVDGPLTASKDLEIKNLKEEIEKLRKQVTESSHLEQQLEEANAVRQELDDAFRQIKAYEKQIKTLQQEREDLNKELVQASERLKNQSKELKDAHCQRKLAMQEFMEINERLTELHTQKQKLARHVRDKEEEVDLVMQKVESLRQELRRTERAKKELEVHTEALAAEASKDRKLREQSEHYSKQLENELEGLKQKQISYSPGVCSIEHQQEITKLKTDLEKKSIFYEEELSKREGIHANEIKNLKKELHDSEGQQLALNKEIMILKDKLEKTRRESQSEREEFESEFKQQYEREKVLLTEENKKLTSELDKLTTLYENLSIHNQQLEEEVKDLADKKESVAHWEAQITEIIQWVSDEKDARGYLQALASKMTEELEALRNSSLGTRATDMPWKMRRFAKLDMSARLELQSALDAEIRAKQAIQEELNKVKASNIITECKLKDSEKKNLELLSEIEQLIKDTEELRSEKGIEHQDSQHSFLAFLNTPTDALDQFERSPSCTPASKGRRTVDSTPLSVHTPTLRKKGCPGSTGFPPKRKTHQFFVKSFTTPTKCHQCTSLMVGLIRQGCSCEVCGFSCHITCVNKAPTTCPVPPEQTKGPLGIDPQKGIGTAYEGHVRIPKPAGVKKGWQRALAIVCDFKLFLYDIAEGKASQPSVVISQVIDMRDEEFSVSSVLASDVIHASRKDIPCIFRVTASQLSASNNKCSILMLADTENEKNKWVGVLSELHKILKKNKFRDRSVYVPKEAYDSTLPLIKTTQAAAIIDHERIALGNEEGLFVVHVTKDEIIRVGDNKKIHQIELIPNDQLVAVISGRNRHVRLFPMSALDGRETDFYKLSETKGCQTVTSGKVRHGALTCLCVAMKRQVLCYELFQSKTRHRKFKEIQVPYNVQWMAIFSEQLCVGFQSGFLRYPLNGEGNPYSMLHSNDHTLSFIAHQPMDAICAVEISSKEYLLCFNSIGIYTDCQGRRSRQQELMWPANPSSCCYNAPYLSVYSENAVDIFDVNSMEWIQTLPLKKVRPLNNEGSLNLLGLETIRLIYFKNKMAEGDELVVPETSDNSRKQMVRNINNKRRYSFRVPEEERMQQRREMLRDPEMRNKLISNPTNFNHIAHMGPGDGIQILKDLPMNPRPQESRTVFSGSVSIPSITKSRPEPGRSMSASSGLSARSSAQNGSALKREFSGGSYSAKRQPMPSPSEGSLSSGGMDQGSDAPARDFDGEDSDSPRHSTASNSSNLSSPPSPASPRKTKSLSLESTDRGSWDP
Chain of UniProt Q6P5X5 (Q6P5X5 whole entry, looked up): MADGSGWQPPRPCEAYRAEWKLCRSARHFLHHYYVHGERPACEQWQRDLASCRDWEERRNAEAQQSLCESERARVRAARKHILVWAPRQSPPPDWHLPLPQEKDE
Chain of UniProt P50750 (P50750 whole entry, looked up): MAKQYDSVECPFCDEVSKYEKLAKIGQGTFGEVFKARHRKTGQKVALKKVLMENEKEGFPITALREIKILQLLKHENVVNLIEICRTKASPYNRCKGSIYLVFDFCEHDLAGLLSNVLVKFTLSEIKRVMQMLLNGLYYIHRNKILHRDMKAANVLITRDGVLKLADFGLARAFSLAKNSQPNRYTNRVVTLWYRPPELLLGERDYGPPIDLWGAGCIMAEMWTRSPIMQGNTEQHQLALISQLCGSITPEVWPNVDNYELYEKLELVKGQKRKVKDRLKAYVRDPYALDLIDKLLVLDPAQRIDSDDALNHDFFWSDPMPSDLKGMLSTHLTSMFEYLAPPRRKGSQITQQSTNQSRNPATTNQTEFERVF
Chain of UniProt O75122 (O75122 whole entry, looked up): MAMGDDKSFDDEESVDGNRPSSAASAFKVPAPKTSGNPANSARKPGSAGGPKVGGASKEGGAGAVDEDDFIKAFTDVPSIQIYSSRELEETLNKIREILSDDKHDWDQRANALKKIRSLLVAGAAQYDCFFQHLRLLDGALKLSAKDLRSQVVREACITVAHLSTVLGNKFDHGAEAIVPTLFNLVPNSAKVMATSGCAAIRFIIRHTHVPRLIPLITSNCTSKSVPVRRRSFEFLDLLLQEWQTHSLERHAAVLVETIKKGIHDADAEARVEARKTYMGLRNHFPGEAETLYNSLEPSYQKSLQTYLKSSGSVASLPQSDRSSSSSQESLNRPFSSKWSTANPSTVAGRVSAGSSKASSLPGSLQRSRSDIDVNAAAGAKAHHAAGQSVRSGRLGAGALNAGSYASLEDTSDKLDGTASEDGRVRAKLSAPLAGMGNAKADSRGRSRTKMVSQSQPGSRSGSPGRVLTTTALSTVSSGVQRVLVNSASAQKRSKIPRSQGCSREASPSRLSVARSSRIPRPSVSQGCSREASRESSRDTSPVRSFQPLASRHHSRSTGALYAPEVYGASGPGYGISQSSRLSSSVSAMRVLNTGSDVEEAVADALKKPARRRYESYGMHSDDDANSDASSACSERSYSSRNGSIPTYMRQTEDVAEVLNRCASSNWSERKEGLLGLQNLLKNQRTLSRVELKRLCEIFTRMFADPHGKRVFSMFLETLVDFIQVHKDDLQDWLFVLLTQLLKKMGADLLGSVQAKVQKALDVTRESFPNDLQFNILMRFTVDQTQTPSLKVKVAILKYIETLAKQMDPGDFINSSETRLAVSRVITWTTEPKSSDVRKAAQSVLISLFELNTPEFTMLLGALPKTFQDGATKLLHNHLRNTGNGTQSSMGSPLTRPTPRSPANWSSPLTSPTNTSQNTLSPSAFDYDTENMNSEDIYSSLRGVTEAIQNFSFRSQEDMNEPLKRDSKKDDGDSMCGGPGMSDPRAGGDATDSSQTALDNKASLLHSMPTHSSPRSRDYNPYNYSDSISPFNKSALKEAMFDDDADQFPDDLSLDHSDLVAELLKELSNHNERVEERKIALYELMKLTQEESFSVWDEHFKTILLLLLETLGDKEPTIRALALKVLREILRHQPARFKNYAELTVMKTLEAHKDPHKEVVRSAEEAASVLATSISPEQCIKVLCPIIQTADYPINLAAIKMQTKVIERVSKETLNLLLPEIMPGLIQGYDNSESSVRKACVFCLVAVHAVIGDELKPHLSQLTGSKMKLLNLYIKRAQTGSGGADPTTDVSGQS
Chain of UniProt O75208 (O75208 whole entry, looked up): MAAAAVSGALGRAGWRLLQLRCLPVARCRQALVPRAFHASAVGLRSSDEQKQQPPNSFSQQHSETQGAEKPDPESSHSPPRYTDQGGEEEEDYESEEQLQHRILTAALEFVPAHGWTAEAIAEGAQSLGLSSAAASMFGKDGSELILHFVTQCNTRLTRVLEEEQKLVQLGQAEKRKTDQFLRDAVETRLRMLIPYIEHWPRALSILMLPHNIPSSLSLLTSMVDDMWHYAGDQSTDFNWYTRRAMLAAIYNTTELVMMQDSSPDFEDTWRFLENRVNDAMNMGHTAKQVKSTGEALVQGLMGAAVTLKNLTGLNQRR
Chain of UniProt Q99439 (Q99439 whole entry, looked up): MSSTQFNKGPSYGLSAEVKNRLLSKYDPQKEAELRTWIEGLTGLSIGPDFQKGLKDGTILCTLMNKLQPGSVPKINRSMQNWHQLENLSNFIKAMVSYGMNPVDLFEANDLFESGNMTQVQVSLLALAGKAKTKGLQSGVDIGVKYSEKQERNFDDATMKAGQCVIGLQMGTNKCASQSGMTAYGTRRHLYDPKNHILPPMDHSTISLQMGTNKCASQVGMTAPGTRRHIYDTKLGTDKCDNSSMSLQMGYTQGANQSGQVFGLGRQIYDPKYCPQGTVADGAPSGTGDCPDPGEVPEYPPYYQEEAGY

Take CLASP2 isoform 3 (UniProt O75122): the log2 fold change is 0.014 in [1]; 0.136 in [2]; 0.066 in experiment [3]; 0.032 in [4]; 0.081 in experiment [5]; -0.013 in experiment [6]. Also, the log2 fold change in [7] was -0.01; in experiment [8], 0.006; in experiment [9], -0.063; in [10], 0.041; in [11], -0.047; in experiment [12], -0.297 (active). Moreover, the log2 fold change was 0.009 in experiment [13]; -0.056 in [14]; -0.036 in experiment [15]; 0.046 in experiment [16]; 0.018 in [17]; 0.023 in experiment [18]. In addition, in experiment [19], the log2 fold change is 0.046.

As for C22orf39 (UniProt Q6P5X5), the log2 fold change in experiment [1] is -0.256; in experiment [2] it was -0.02; in experiment [3] it was -0.018; in experiment [4] it was 0.02; in experiment [5] it was -0.014; in [6], 0.051. The log2 fold change in experiment [7] is -0.023; in [8], -0.004; in [9], 0.037; in experiment [10], 0.02; in experiment [11], 0.12; in experiment [20], 0.033. The log2 fold change in [12] is -0.069; in [13] it was -0.104; in [14], 0.018; in experiment [15], -0.587 (active); in experiment [16], 0.126; in experiment [17] it was 0.035. In addition, the log2 fold change in experiment [18] is 0.014; in experiment [19] it was 0.213.

For the target CDC42BPA isoform 6 (UniProt Q5VT25), the log2 fold change in experiment [1] is -0.081; in experiment [2], 0.115; in [3], -0.022; in experiment [4], 0.008; in experiment [5], -0.337; in [6], -0.011. Further, the log2 fold change in experiment [7] was 0.03; in experiment [8], 0.073; in [9], -0.03; in [10], -0.396; in [11] it was -0.025; in experiment [20], -0.09. The log2 fold change was -1.07 (active) in [12]; 0.094 in experiment [13]; -0.02 in [14]; -0.193 in [15]; 0.043 in experiment [16]; 0.029 in [17]. In addition, the log2 fold change in experiment [18] was -0.192; in [19] it was 0.132.

As to COQ9 (UniProt O75208), the log2 fold change was 0.035 in experiment [1]; 0.082 in [2]; 0.006 in experiment [3]; 0.016 in experiment [4]; 0.034 in [5]; 0.056 in experiment [6]. Besides, the log2 fold change in experiment [7] is 0.012; in experiment [8], 0.008; in experiment [9], -0.018; in experiment [10] it was -0.001; in experiment [11], 0.005; in experiment [20], 0.03. For the same target, the log2 fold change is -0.007 in [12]; -0.055 in experiment [13]; 0.085 in experiment [14]; -0.092 in [15]; -0.024 in [16]; -0.062 in [17]. The log2 fold change in experiment [18] was 0.019; in experiment [19], 0.043.

Take CDK9 isoform 2 (UniProt P50750): the log2 fold change in experiment [1] is 0.043; in [2] it was -0.005; in experiment [3], -0.174; in experiment [4], 0.024; in experiment [5], -0.084; in experiment [6], 0.05. The log2 fold change is 0.059 in experiment [7]; -0.076 in experiment [8]; -0.001 in experiment [9]; -0.059 in [10]; -0.02 in [11]; -0.017 in experiment [20]. The log2 fold change in [12] is 0.233; in experiment [13], -0.008; in [14], 0; in [15], -0.113; in [16], 0.044; in experiment [17], 0.157. The figures for the log2 fold change in [18] and in experiment [19] were -0.03 and -0.144, respectively.

As for CNN2 (UniProt Q99439), the log2 fold change in experiment [1] was 0.047; in experiment [2], 0.124; in experiment [3], 0.109; in experiment [4] it was -0.039; in experiment [5] it was 0.013; in [6] it was 0.032. Also, the log2 fold change is -0.012 in experiment [7]; -0.011 in experiment [8]; -0.017 in [9]; -0.042 in experiment [10]; -0.037 in experiment [11]; -0.07 in experiment [20]. Further, the log2 fold change in [12] was 0.011; in experiment [13] it was 0.007; in [14], -0.091; in experiment [15], -0.052; in experiment [16], 0.038; in experiment [17] it was 0.018. The log2 fold change in experiment [18] was 0.05; in experiment [19], 0.007.

Consider CHERP (UniProt Q8IWX8), for which the log2 fold change was 0.083 in experiment [1]; 0.065 in experiment [2]; 0.014 in experiment [3]; 0.053 in [4]; -0.03 in [5]; 0.09 in experiment [6]. For the same target, the log2 fold change in [7] was 0.026; in experiment [8] it was -0.036; in experiment [9], -0.084; in experiment [10], -0.113; in [11], -0.091; in experiment [20], -0.069. Also, the log2 fold change in experiment [12] was -0.317 (active); in experiment [13], 0.013; in experiment [14], -0.074; in experiment [15], -0.097; in experiment [16], 0.048; in experiment [17] it was 0.021. Besides, the log2 fold change in [18] was 0.122; in experiment [19], -0.079.
